FH mod – Identification of activators of human fumarate hydratase by quantitative high-throughput screening | Fumarate hydratase, mitochondrial (Homo sapiens), P07954 | FH coupled MDH/diaphorase resazurin fluorescence, 15 min | Potency, µM (top dose mostly 79.9 µM), actives largely listed as inhibitors | hit rate 0.22% among 54,000 | AID 1347055, 2019; also: the screen sought activators but most active calls are inhibition curves; nearly all actives have a fitted effect of over 45% in size
SKOV3 invasion – blocks SKOV3ip1 adhesion and invasion in omental model; SKOV3ip1-GFP adhesion/invasion on 3D omental model, fluorescence; Potency, µM (titrated, usually from 45.8 µM), actives largely listed as inhibitors; hit rate 0.1% among 46,000; AID 1963576; also: nearly all actives have a fitted effect of over 65% in size
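A 3D layer of primary human omental fibroblasts, mesothelial cells, fibronectin and collagen I, grown 48 hr, received SKOV3ip1-GFP cells in serum-free medium plus compounds at 0.36-46 umol/L. After 2 hr RT and 16 hr 37 C, fixed adherent GFP cells were counted; normalized to DMSO and tomatine.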
DRV1 agonist – agonists of human resolvin D1 receptor DRV1 (GPR32) | activation, % at 76.9 µM | O75388 | hit rate 2.5% among 48,000 | CHO-K1 GPR32 beta-arrestin PathHunter luminescence, 90 min; zero percent set by DMSO-only wells;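 active = activation of at least 60% and not above a set upper limit, about 1 call in 100 departs from these limits; inconclusive = activation of 40% to 60%, or above that upper limit; inactive = activation under 40%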
Target sequence (O75388 whole entry, looked up): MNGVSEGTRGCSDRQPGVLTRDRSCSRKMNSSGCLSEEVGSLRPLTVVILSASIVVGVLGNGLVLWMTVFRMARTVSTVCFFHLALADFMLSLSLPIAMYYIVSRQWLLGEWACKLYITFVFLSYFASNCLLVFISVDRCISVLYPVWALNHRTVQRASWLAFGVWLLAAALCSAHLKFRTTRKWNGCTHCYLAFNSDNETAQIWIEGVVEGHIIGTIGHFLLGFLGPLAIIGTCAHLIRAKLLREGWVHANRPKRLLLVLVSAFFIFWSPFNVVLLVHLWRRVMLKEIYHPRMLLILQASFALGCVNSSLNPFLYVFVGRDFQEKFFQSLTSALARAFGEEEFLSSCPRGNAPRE
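Step 1: seed CHO-K1 GPR32 beta-arrestin cells, 2,500/well, overnight at 37 °C. Step 2: add compounds, 90 min at 37 °C. Step 3: detection reagent, 1 h ambient, then luminescence.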
NTMT1 inhibitor – inhibitors of human N-terminal methyltransferase NTMT1; Q9BV86; NTMT1 MTase-Glo SAH luminescence, purified enzyme; Potency, µM (series often up to 114 µM), most hits filed as inhibitors; hit rate 2.5% among 59,000; AID 1645870; also: nearly all actives have a fitted effect of over 65% in size
Target sequence (Q9BV86 whole entry, looked up): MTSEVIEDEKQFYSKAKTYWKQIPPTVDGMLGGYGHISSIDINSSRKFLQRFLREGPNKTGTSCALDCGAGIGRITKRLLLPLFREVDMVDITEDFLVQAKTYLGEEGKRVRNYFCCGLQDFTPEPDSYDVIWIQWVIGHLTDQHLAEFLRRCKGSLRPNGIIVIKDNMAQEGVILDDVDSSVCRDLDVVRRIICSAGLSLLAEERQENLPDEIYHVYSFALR
Of the large screens only hits and unclear results are named; the others gave an inactive call; ! = not active in a repeat. Shown are actives, neighbours in structure and some others; about 3.8% of the full set was active somewhere. Unless noted, calls follow the shape of the dose curve; as a rule, active = well fitted curve in the direction sought with a large enough effect; inconclusive = small, poorly fitted or top-dose-only effect, or another doubt; inactive = no such curve, though single readings can be large; an effect the other way counts as inactive or inconclusive.

Cc1oc2c(c(C)cc3oc(=O)c(CC(=O)NCc4ccccc4)c(C)c32)c1C	none
Cc1cc(C)c(NC(=O)CN(C)S(=O)(=O)c2ccc3c(c2)c(=O)n(C)c(=O)n3C)c(C)c1	none
COC(=O)c1cc(Cl)ccc1NC(=O)CSc1ncc(S(=O)(=O)c2ccc(Br)cc2)c(=O)[nH]1	FH mod inconclusive, DRV1 agonist 100, NTMT1 inhibitor 79µM
CCOC(=O)c1cccc(NC(=O)c2ccc3c(c2)nnn3CC)c1	DRV1 agonist 61, NTMT1 inhibitor inconclusive
CC(=O)Nc1ccc(NC(=O)C2Cc3ccccc3N2C(=O)c2ccccc2)cc1 (stereo not drawn)	DRV1 agonist 100
O=c1c2ccccc2nc2sc(Nc3ccc4c(c3)CNC4)nn12	NTMT1 inhibitor 50µM (no result: FH mod, SKOV3 invasion, DRV1 agonist)
CCN(CC)c1ccc(C(=C2C=CC(=[N+](CC)CC)C=C2)c2cc(S(=O)(=O)O)ccc2S(=O)(=O)[O-])cc1	NTMT1 inhibitor 28µM (no result: SKOV3 invasion)
CCOc1ccc2nc(NC(=O)c3ccccc3)sc2c1	NTMT1 inhibitor inconclusive
O=C(Nc1nc2nc(-c3ccccc3)cc(=O)n2[nH]1)c1ccc(Cl)cc1	NTMT1 inhibitor 50µM
CCc1ccc(CNc2ncc(-c3cccc(OC)c3)n2C)cc1	SKOV3 invasion 5.6µM
O=C(NCC1(c2nc(-c3ccccc3)cs2)CCOCC1)c1cccc(-c2noc(C(F)(F)F)n2)c1	none (no result: SKOV3 invasion, DRV1 agonist)
CCOc1ccccc1CC1C(=O)Nc2ccc(Br)cc21 (stereo not drawn)	SKOV3 invasion inconclusive, DRV1 agonist 73, NTMT1 inhibitor inconclusive
Cc1nc2nncn2c(NCc2ccc(Cl)cc2)c1C	DRV1 agonist 76
Cc1ccccc1NC(=O)c1c(NC(=O)c2ccncc2)sc2c1CCC(C(C)(C)C)C2 (stereo not drawn)	FH mod inconclusive, DRV1 agonist 72
CCOC(=O)c1cnc2ccc(-c3cncc(NS(=O)(=O)c4ccccc4)c3)cn12	NTMT1 inhibitor 28µM (no result: SKOV3 invasion, DRV1 agonist)
COc1cccc2c1Oc1ncccc1N(C(=O)CCC(=O)NCc1ccc(OC(C)C)cc1)C2	none
COc1ccc(NC(=O)N2CCN3CCCCC3C2)cc1OC (stereo not drawn)	none
C=C1C(=C/C=C2\CCC[C@]3(C)[C@@H]([C@H](C)/C=C/[C@@H](O)C4CC4)CC[C@@H]23)C[C@@H](O)C[C@@H]1O	DRV1 agonist 107 (no result: SKOV3 invasion)
CCOc1ccccc1NC(=O)Cn1nnc2sc(-c3ccccc3)cc2c1=O	none
CCn1c(CNC(=O)C23CC4CC(CC(C4)C2)C3)nnc1SCC(=O)Nc1ccc(C)cc1	DRV1 agonist inconclusive
CCOC(=O)c1c(C)[nH]c(C)c1S(=O)(=O)N(C)CC(=O)NCc1cccc(Br)c1	DRV1 agonist 101
c1cc(NC2CCNCC2)nc(-c2cnc3ccccn23)c1	FH mod inconclusive, NTMT1 inhibitor 45µM (no result: SKOV3 invasion, DRV1 agonist)
COc1cccc(NC(=O)CSc2nnc(COc3ccc(Cl)cc3)o2)c1	none (no result: FH mod, NTMT1 inhibitor)
O=C1CC(c2ccc(Cl)cc2)Sc2nc(-c3ccc(F)cc3)nn21 (stereo not drawn)	DRV1 agonist 119
CCCCOc1cccc(C(=O)N(Cc2ccc(C)o2)c2ccccn2)c1	none
Cc1ccccc1COC(=O)c1ccc(-c2nnn(Cc3ccccc3F)n2)cc1	none
CCOc1ccccc1N1CC(c2nc3ccccc3n2CCCCOc2cc(C)ccc2C)CC1=O (stereo not drawn)	NTMT1 inhibitor 89µM
CCOC(=O)c1nnc(N[S+](=O)([O-])c2ccc(NC(=O)Cc3ccc(Cl)c(Cl)c3)cc2)s1	NTMT1 inhibitor 79µM (no result: FH mod, SKOV3 invasion, DRV1 agonist)
Cc1cc(Cl)ccc1NC(=O)CCCn1nc(C)c2c(C)n(-c3ccccc3)nc2c1=O	none
Fc1cccc(CNc2ncnc3ccc(-c4ccc5c(c4)OCO5)cc23)c1	none (no result: FH mod, SKOV3 invasion, DRV1 agonist)
CN(CC(=O)N(Cc1ccc(C2CCCCC2)cc1)c1ccc(C(=O)O)c(O)c1)S(=O)(=O)c1c(F)c(F)c(F)c(F)c1F	NTMT1 inhibitor 32µM (no result: DRV1 agonist)
CCCCn1c(-c2ccc(C)cc2)c(C)n2c3c(=O)n(C)c(=O)n(C)c3nc12	DRV1 agonist 85, NTMT1 inhibitor inconclusive
Cc1ccc(-c2nc3cccc(C)n3c2Nc2ccc3c(c2)OCO3)o1	NTMT1 inhibitor inconclusive
CCOc1ccc(NC(=O)CSc2nc(-c3ccccc3)c3cc(OCC)ccc3n2)cc1	none
CC(=O)N1CCN(c2ccc(N)cc2)CC1	none (no result: FH mod, SKOV3 invasion, DRV1 agonist)
COc1cccc(NC(=O)Cn2c(=O)n(CCCCC(=O)NCc3ccc4c(c3)OCO4)c(=O)c3ccccc32)c1	none
Cc1cc(C)c(NC(=O)CN(c2ccccc2)S(=O)(=O)N(C)C)c(C)c1	none
CC(Oc1ccc(F)cc1)C(=O)N1CCC(c2nc3ccccc3s2)CC1 (stereo not drawn)	DRV1 agonist 67
C[C@](N)(Cc1ccc(O)c(O)c1)C(=O)O	FH mod inconclusive, NTMT1 inhibitor 35µM
Cc1ccccc1NC(=O)c1cc2sccc2n1Cc1ccc(F)cc1	none
CCOc1ccc(COc2ccc(-c3nc4ccccc4[nH]3)cc2)cc1	none (no result: FH mod, SKOV3 invasion, DRV1 agonist)
O=C1CCc2cc(S(=O)(=O)Nc3ccc(Cl)c(Cl)c3)c(F)cc2N1	none (no result: FH mod, SKOV3 invasion, DRV1 agonist)
CCOc1ccc(-c2ncnn2-c2sc3c(c2C#N)CCCCC3)cc1	DRV1 agonist 102, NTMT1 inhibitor inconclusive
O=C(CCC(=O)N1CCSc2ccccc21)Nc1ccc(Cl)cc1	FH mod inconclusive
Cc1ccc(S(=O)(=O)CCC(=O)N2CCN(c3nc4c(C)c(C)ccc4s3)CC2)cc1	none
CCCN(CCC)C(=O)c1c[nH]c2ccc(S(=O)(=O)N(C)c3ccc(OCC)cc3)cc2c1=O	none
O=C1OC2(c3ccc(O)cc3Oc3cc(O)ccc32)c2ccccc21	DRV1 agonist 111 (no result: SKOV3 invasion)
CCOC(=O)c1c(C)c(C(=O)NCc2ccc(Cl)cc2)c(C)n1C	none
CCOC(=O)C1CCN(c2cc3c(cc2NC(=O)c2ccccc2Cl)n(C)c(=O)n3C)CC1	FH mod inconclusive
Cc1cc(C)cc(OCC(=O)Nc2ccc(-c3nc4ccccc4s3)cc2)c1	SKOV3 invasion inconclusive, DRV1 agonist 72
CC1(COc2ccc3c(c2)ncn3-c2ccc3cccc(N4CCC(N)CC4)c3n2)COC1	NTMT1 inhibitor 22µM! (no result: DRV1 agonist)
Cc1ccc(OCC(=O)Nc2nnc(SCc3cc(=O)n4cccc(C)c4n3)s2)cc1	NTMT1 inhibitor inconclusive
CC(=O)Nc1ccc(NC(=O)CC2Sc3ccccc3NC2=O)cc1 (stereo not drawn)	none
CCOC(=O)C1CCN(c2cc3c(cc2NC(=O)c2ccc(Cl)cc2)n(C)c(=O)n3C)CC1	FH mod 20µM
COc1ccc(-c2cn3nc(N4CCC(C(=O)Nc5cccc(Cl)c5)CC4)sc3n2)cc1	DRV1 agonist 78
Cc1c(NS(C)(=O)=O)cccc1-c1nc2ccccc2s1	none
CCOC(=O)c1ccc(NC(=O)CC2Sc3ccc(C(F)(F)F)cc3NC2=O)cc1 (stereo not drawn)	none
CCOC(=O)c1cccc(NC(=O)CSc2nc3cc4ccccc4cc3[nH]2)c1	DRV1 agonist 114
Cc1ccc(N)cc1O	FH mod 20µM, NTMT1 inhibitor inconclusive (no result: SKOV3 invasion)
O=C(Nc1ccccc1C(F)(F)F)C1(S(=O)(=O)c2ccc(Cl)cc2)CC1	none
COc1ccc(Cn2ccn(Cc3cccc(Cl)c3)c(=O)c2=O)cc1	none
COc1cc(NC(=O)Cn2c(C)cc3ccccc3c2=O)cc(OC)c1OC	none
